Results as given in the supplement of paper PMC10681739.
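Further: Full-length recombinant human RUNX1 bound to double-stranded 36-bp genomic probes on a high-density microarray, scored as Alexa488 fluorescence per spot via anti-RUNX1 antibody, median of four replicate spots.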

Each sequence was assayed against RUNX1 (UniProt Q01196) (assay: RUNX1 binding intensity (PBM fluorescence), RUNX1 alone (arbitrary fluorescence units); higher = stronger binding). Conditions: RUNX1 concentration 2 nM; ETS1 concentration 0 nM.
Chain of RUNX1 (Q01196 whole entry): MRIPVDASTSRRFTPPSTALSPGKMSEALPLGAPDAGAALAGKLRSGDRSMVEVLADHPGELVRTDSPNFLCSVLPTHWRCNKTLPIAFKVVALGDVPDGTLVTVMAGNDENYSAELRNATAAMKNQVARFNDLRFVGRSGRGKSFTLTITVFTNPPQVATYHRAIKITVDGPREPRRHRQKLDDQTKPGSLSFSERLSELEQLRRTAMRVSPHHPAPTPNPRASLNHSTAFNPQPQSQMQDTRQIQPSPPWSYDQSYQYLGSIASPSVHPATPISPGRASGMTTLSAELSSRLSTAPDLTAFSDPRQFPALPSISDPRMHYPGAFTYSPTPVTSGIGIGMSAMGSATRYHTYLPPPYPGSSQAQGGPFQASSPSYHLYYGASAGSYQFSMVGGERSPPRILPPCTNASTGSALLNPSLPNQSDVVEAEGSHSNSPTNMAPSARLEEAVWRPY
Experimental: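 Cooperative gcPBM on 36-bp genomic probes with neighbouring ETS1 and RUNX1 sites. Recombinant human RUNX1 (2 nM) was incubated alone or with ETS1 (25 nM) and detected with anti-RUNX1 antibody plus Alexa488 secondary. Values are medians over 4 replicate spots; the RUNX1+ETS1 data were normalised to the RUNX1-only data. The probes sit in constant array flanks that are not printed.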
With CTCGCGATTCCTCTTCCGCTGCGGTCTCCTTAACAC the RUNX1 binding intensity was 1290. With GAAGCGCTGGGCGGAAGTGGCTGTGGCTTTGCCCTT the RUNX1 binding intensity was 735. GGGACAGACTCTCCAGGATGTGGTTGGATTTTGGGC showed an RUNX1 binding intensity of 754. CACCCTGCCACTTCCCTAAACTCCCCGCACAGGCCG showed an RUNX1 binding intensity of 1640. For GACATCCAGGAAGTGGTGAGAAACCACGTGTGTGTT, the RUNX1 binding intensity was 747. AGGGAAGCAGGAAGTGACTGCGGGAGTGGAGCCGGC showed an RUNX1 binding intensity of 677. For AGGACACAGACAGGAAACCCGCAGGCTTTGTTTTTT, the RUNX1 binding intensity was 859. For GGGGCCTCTGCTACTTCCTAGACCGCAAAATGGAGA, the RUNX1 binding intensity was 5260. In the case of ACTCCCTAGAGCAGGAAGCCTGTGGTTTGTAATTGG, the RUNX1 binding intensity is reported as 1040. GAGCACAGGAAAAGCTGGTGCCAACCACAAGTGCTT was tested, and the RUNX1 binding intensity was 815. For CCCAATTTCCTTTGCTCTGCTGTCTGCCAACCGCAA, the RUNX1 binding intensity was 2740. CGGCTGTTTTCCAGGATGTTGTGGTCATGGCGGTGT gave an RUNX1 binding intensity of 2920. For CTCTGCTTCCTGTCTTTGAATGCCTCTGTGGTTTTC, the RUNX1 binding intensity was 2080. Work on GTCACCATTTCCGGGCCTCCGCGGTGTCCCCACCCC yielded an RUNX1 binding intensity of 1040. CCGATGGCGGCGGAACTGTGGTCAGGGCTGCCCTGA gave an RUNX1 binding intensity of 825. For CGAACTCCCGTCCGGCCGCGCCCGCAGCCCGCCGCC, the RUNX1 binding intensity was 960. TGCCTTCTACTCCGGAACTCAGACCGCTGCCTTCTA was tested, and the RUNX1 binding intensity was 1090. ATAGACTCAGGAAGTGATTGTGGTAAGATTCTATAT was tested, and the RUNX1 binding intensity was 829. Work on CTTCACTATGCATCCTGTACTGCAACCACACCAAAC yielded an RUNX1 binding intensity of 1350. GTTTTCAAGGCAGGAAGTGGCTGTGGTGGCACGGAG showed an RUNX1 binding intensity of 789. TGGGGCTAGGCTTCCGGGGCTCTGCGGTCCTCGGCC gave an RUNX1 binding intensity of 662. In the case of CCGAGCTTAACGACATCCTGCGGCTCAGCGTGGAGG, the RUNX1 binding intensity is reported as 792. Sequence GGACCGGAAGTTAAGGCGTTCGCGGCGTGTGGTAAG has an RUNX1 binding intensity of 626. In the case of GCAGAGTTTACAACAGGATGTGGTTATTGGCGCTGC, the RUNX1 binding intensity is reported as 777. GCGCGGGCAACTTCCGGTGTGGGTGACGAGTGGTGG showed an RUNX1 binding intensity of 778. CAGTGAACAGTTTCCTGTTCCTGTGGTTTTGACTTT gave an RUNX1 binding intensity of 1420. Work on TGGAAGAGGGCAGGAAGTGTTGTGGTCACTCCCACC yielded an RUNX1 binding intensity of 856. For CTTACAGTCACAACAGGATGTGGTTTGACATTTACT, the RUNX1 binding intensity was 869. Work on TCCCACTGCGACGGAAGCACAGCGGTTAAGATTGCA yielded an RUNX1 binding intensity of 792. CTGCCCAGCCACTTCCTGCCCAACCACAGACTGACA showed an RUNX1 binding intensity of 1420. TGGCTTATCCTAACAGGAAGTGGTTTATCTGATCCT was tested, and the RUNX1 binding intensity was 767. With TACCTACAGGAAATGAGACACACCGCAGGCCGATCC the RUNX1 binding intensity was 868. Work on AGGACCGGAAGTGCCCGAGGGCGGCCGCAGAACGGT yielded an RUNX1 binding intensity of 719. With CGCCGAACTTCCGGCAGTAAATTCCGTGGTTTCCCT the RUNX1 binding intensity was 911. For GGCAAACAGGAAACACTCCCAGGGCTGTGGGCTCCT, the RUNX1 binding intensity was 727. With GCCCCGGAAGTGGCCCGGCTGTTGGCCGCAGCGGGA the RUNX1 binding intensity was 667. In the case of GGCAACCGGCCCCGGAAGTTGCGGCAGGTGCGTCCA, the RUNX1 binding intensity is reported as 685. TGGGCAGGAAGTGGTATCTGATTGTGGTTTTGATTT gave an RUNX1 binding intensity of 1360. GCCCACTTCCTGCCGTAAGAGAAAACCACTAACACA was tested, and the RUNX1 binding intensity was 1970. AGTCCTGCCCACTTCCTGCCGCAAGAGAAATCCACT gave an RUNX1 binding intensity of 1250.
